The source of these data is ChEMBL document CHEMBL3988442, “University of Dundee, Small-Polar-MMV Screening Library” (2021).

The whole screen tested about 48,000 compounds, of which about 13,000 (27%) showed an effect of 50% or more. This is one part of the list.

The test system of the experiment is Wolbachia pipientis. Nature of the experiment: Anti-Wolbachia Cell-Based Screen. The settings on record: 5 µM. Format: functional. On the set-up: scale not given: in the data most compounds retested in dose-response had high values.
Consider `CCOCCN1CCN(c2ccc(C#N)cn2)CC1`, for which the “Percent Effect” value amounted to 109.9%. Take `COC(=O)C(O)C1CCN(CCc2ccccn2)CC1` (configuration not stated): the “Percent Effect” value is -11.11%. The result for `O=c1[nH]cc(N2CCOCC2)c(=O)[nH]1` reads 76.31%; that for `CCC(C)(NCC(=O)NC(=O)NC)c1nccs1` (configuration not stated), 3.438%.

As for `O=C(CNC(=O)C1CC1)NCc1ccc(Cl)s1`, the “Percent Effect” value is reported as 12.79%.

In the case of `CN(C)c1ncnc2c1CCN(c1ccccc1)CC2`, the “Percent Effect” value is 9.479%.

For the compound `Cc1nc(CN2CCC3(C2)CN(Cc2ccco2)C3)cs1`, the “Percent Effect” value turned out to be 129%.

For `NC(=O)Cc1ccc(NC(=O)C2CCOCC2)cc1`, the “Percent Effect” value was -3.616%. To `CC(=O)N[C@@H]1CN(Cc2nccn2C)C[C@H]1c1ccc(C)cc1` belongs -2.996%; to `CC(C)c1nc2c(n1C)CCN(CCS(=O)(=O)c1ccccc1)C2`, 16.54%. The result for `CCN(Cc1ccoc1)C(=O)Nc1ccccc1CN1CCOCC1` reads 2.801%; that for `Cc1nc(N2CCCC2C(=O)NCc2ccsc2)nc2ccccc12` (configuration not stated), -0.4338%; that for `Cc1ccccc1N1CCN(c2ccncn2)C(C)C1` (configuration not stated), 0.9098%.

For `Oc1nc(N2CCOCC2)nc2c1CCN(Cc1cccc(F)c1)CC2`, the “Percent Effect” value is 117%.

Consider `CNC(=O)C1CCN(C(=O)CCn2cccn2)CC1`, for which the “Percent Effect” value is reported as -8.925%. The result for `CN(Cc1ccccc1)CC(C)(C)NC(=O)c1cnccn1` reads 4.118%; that for `CCn1cc(CN2C[C@H]3CC[C@@H]2CN(C(=O)c2ccncc2)C3)cn1`, 5.818%. The result for `O=C(c1ccsc1)N1CC[C@H]2C[C@@H](c3nnc(C4CC4)o3)O[C@@H]2C1` reads 4.587%; that for `Cc1cc(-c2cnn(CCNC(=O)c3cc[nH]n3)c2C2CC2)on1`, 115.4%; that for `Fc1ccc(-c2nc(CNC3CCc4ncnn4C3)co2)cc1` (configuration not stated), 119.4%. The result for `CN(Cc1cc(-c2cccnc2)no1)C(=O)C1CCCN1S(C)(=O)=O` (configuration not stated) reads -3.149%. Regarding `Cc1nc(NC(=O)c2c(-n3cnnn3)sc(C)c2C)sc1C`, the “Percent Effect” value came out at 111.3%.

Consider `COc1ccc(CN(C)C(=O)CSc2nnc(N)s2)c(OC)c1OC`, for which the “Percent Effect” value stood at 2.435%. The result for `COCCn1cc2c(n1)C(CNCc1ccsc1)OCC2.O=C(O)C(F)(F)F` (configuration not stated) reads 95.33%; that for `c1ccc(-c2noc(CN3CCC(c4ccn[nH]4)CC3)n2)cc1`, 3.848%; that for `Cc1nc(CO[C@H]2CN(C(=O)c3cccn3C)[C@@H]3COC[C@H]23)cs1.O=C(O)C(F)(F)F`, -15.2%. `Cc1cc(N(C)C)nc(N2CCn3c(nnc3C(C)C)C2)n1`: the “Percent Effect” value worked out at -5.2%.
